Data taken from PubChem BioAssay (NCI).
Compounds without any hit were thinned out: in the full panel of roughly 83,000, 20% have a hit.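 Note: values are percent growth. 100 is the growth of untreated cells, values between 100 and 0 indicate rising inhibition; between -100 and 0 indicates cell death.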 A number with no mark means an inactive call. Active and inactive are the calls of the source. How the source made its calls: active means growth percent below 10; inactive means the rest.

Tests used:
Experiment in all cases: NCI-60 one-dose screen, 48 h (100 = growth as untreated, 0 = no growth, -100 = all killed)
Settings in all cases: 10 µM
[1] = test system: NCI-H23 lung
[2] = test system: NCI-H226 lung
[3] = test system: NCI-H322M lung
[4] = test system: HOP-62 NSCLC
[5] = test system: NCI-H460 lung
[6] = test system: HOP-92 NSCLC
[7] = test system: NCI-H522 lung
[8] = test system: A549/ATCC NSCLC
[9] = test system: 786-0 renal
[10] = test system: COLO 205 colon

SMILES | growth [1] | growth [2] | growth [3] | growth [4] | growth [5] | growth [6] | growth [7] | growth [8] | growth [9] | growth [10]
Cc1ccc(-c2cc(C(=O)N=Nc3c(O)[nH]c4ccccc34)c3ccccc3n2)cc1 | 31.8% | 47% | 69.8% | 66.2% | -35.8% (active) | 21.6% | 56.6% | 2.51% (active) | 35.8% | -5.04% (active)
CCCn1c(=O)c2[nH]c(-c3ccc(OCc4nc5ccc(C(F)(F)F)cc5[nH]4)cc3)nc2n(CCC)c1=O | 11.1% | 37.8% | 69.2% | 87% | 41.4% | 67.7% | 23.6% | 46.7% | 42.8% | 59.3%
CN1CCN(Cc2ccc(C(=O)Nc3cccc(Nc4ccc5cc(O)ccc5n4)c3)cc2C(F)(F)F)CC1 | -66% (active) | 26.5% | -28.9% (active) | -66.5% (active) | -74.6% (active) | -46.2% (active) | -68.8% (active) | -11.5% (active) | -47% (active) | -85.4% (active)
Cc1ccc(-c2nc(Nc3ccccc3C(=O)O)c3ccccc3n2)cc1 | -4.11% (active) | 15.3% | 33.8% | 28.3% | -9.44% (active) | -19.5% (active) | 33.2% | 30.5% | 18.7% | 80.9%
Nc1nc2c(F)c(F)c(F)c(F)c2s1 | 102% | 98.6% | 103% | 92.6% | 107% | 90.5% | 89.5% | 99.4% | 85.1% | 114%
COc1cccc(/C=N/NC(=O)c2ccc3nc(-c4ccc(Cl)cc4)[nH]c3c2)c1O | -95.2% (active) | -85.8% (active) | -81.6% (active) | -91.9% (active) | -84.4% (active) | -85.2% (active) | -83% (active) | -76.8% (active) | -90.3% (active) | -88.8% (active)
Cc1ccn2c(C(=O)c3ccc(Br)cc3)cc(-c3cc(-c4ccc(N(C)C)cc4)c(C#N)c(N)n3)c2c1 | 27.6% | 60.5% | 41% | 78.8% | 54.4% | 31.2% | 45.3% | 70.2% | 40.9% | 47.5%
COc1ccc(C(=O)Nc2ccc(-c3ccc4c(c3)NC(=O)/C4=C\c3ccc[nH]3)cc2)cc1 | 41.5% | -4.15% (active) | 86.6% | 63.1% | 14.9% | 97.5% | 64.2% | 74.4% | 20.4% | 48.1%
COc1ccc(-c2nc(Nc3ccccc3S(N)(=O)=O)c3ccccc3n2)cc1 | -0.0975% (active) | -43% (active) | 35.1% | 77.7% | -24.9% (active) | 4.23% (active) | 59.7% | -2.67% (active) | -16.5% (active) | 75.9%
O=C(N=Nc1c(O)[nH]c2ccc(Br)cc12)c1ccc2nc(-c3ccccc3)[nH]c2c1 | -66.1% (active) | -47.9% (active) | -62.9% (active) | -61.9% (active) | -73.5% (active) | -78.8% (active) | -79% (active) | -24.6% (active) | -92.9% (active) | -67.5% (active)
Cc1ccc(NC(=O)NCn2c(=O)[nH]c3ccccc3c2=O)cc1 | 53.2% | 22.5% | 89.1% | 44.8% | 64.7% | 30.7% | 73.7% | 81.1% | 50.7% | 115%
Cc1ccc(-c2nc3ccc(C(=O)N=Nc4c(O)[nH]c5ccc(Cl)cc45)cc3[nH]2)cc1 | -83.8% (active) | -17.6% (active) | 3.76% (active) | -73.7% (active) | 4.47% (active) | -35.8% (active) | -81.3% (active) | 28% | -42.9% (active) | 3.66% (active)
CCOc1ccc(Nc2nc3ccccc3nc2Nc2ccc(OCC)cc2)cc1 | 55.2% | 85.6% | 71.3% | 64.9% | 17.2% | 27.6% | 55.9% | 41.3% | 32.1% | 95.9%
CN(C(=O)c1ccc(C(C)(C)C)cc1)c1sc2c(c1C#N)CCC(=O)C2 | -29.1% (active) | 62.6% | 88.4% | 34.6% | 35.6% | 21.9% | -45.8% (active) | 91.5% | 50.3% | 80.7%
O=c1oc2ccc(-c3ccc(F)cc3F)cc2c(=O)n1-c1ccc(Cl)c(C(F)(F)F)c1 | -42.7% (active) | -18.8% (active) | -2.17% (active) | -18.8% (active) | 8.48% (active) | -19.4% (active) | -12.6% (active) | 15% | 7.66% (active) | -81.3% (active)
COC1CC(Cn2cc(COc3ccc4ccc(=O)oc4c3)nn2)C(OCc2ccccc2)C(OCc2ccccc2)C1OCc1ccccc1 (stereo not given) | 95.1% | 92.8% | 106% | 98.9% | 113% | 80.3% | 92.4% | 92.3% | 102% | 121%
O=C1NC(=NC23CC4CC(CC(C4)C2)C3)N/C1=C\c1ccc2ncsc2c1 | -10.3% (active) | -4% (active) | 4.94% (active) | 9.31% (active) | 7.74% (active) | 5.85% (active) | -7.87% (active) | 16.5% | 16.1% | -29.6% (active)
CN1CCc2c(sc3ncnc(N/N=C/c4ccc5ccccc5c4)c23)C1 | 66.1% | 86.1% | 97% | 82% | 0.259% (active) | 89.2% | 83.9% | 42.7% | 51% | 36.3%
CN1C(=O)N(C)C2SC(N/N=C/c3ccccc3)=NC21 (stereo not given) | 79.5% | 98.1% | 98.3% | 76.9% | 68.9% | 111% | 60.4% | 72.4% | 82.3% | 92.5%
Cc1cc(=O)oc2cc(OCCCCOc3ccc(/C=C/C(=O)Nc4ccccc4[N+](=O)[O-])cc3)ccc12 | 98.8% | 127% | 99.6% | 109% | 119% | 130% | 105% | 106% | 111% | 124%
O=C(/C=C/Nc1ccccc1)c1ccc2c(c1)Nc1ccccc1S2 | 70% | 43.5% | 75.7% | 53.5% | 62.5% | 98.7% | 61.4% | 87.7% | 87.2% | 100%
CCCn1c(=O)c2[nH]c(-c3ccc(OCc4nc5ccc(C#N)cc5[nH]4)cc3)nc2n(CCC)c1=O | 81.5% | 51.2% | 76.3% | 77.9% | 66.2% | 78.5% | 71.1% | 79.9% | 72.1% | 94.9%
CC(=O)Oc1ccccc1C(=O)Oc1ccc(C(=O)/C=C/c2ccncc2)cc1 | 36.9% | 62.8% | 66.5% | 83.4% | 35.6% | 94.1% | 59.1% | 81% | 53.2% | 40.4%
COC1=C[C@]23CCC(=O)N2CCc2cc4c(cc2[C@@H]3[C@@H]1OC(=O)CCCC(C)C)OCO4 | 53.2% | 23.3% | 108% | 70.5% | 17.4% | 95.6% | -2.41% (active) | 49.9% | 80.5% | 68%
CC1(C)CC[C@]2(C(=O)NCCCNCCCCNCCCN)CC[C@]3(C)C(=CC[C@@H]4[C@@]5(C)Cc6c([nH]c7ccccc67)C(C)(C)[C@@H]5CC[C@]43C)[C@H]2C1 | 83.7% | 71.8% | 101% | 85% | 96.5% | 60.5% | 79.6% | 86.5% | 89.1% | 115%
Clc1cccc(N/N=C/c2c[nH]c3ccccc23)n1 | 57.3% | 50.7% | 65.9% | 46.9% | 28.9% | -10.8% (active) | 16.1% | 56.4% | 13.7% | 37.2%
